Test results as given in the supplement of paper PMC13380429.

Tested on: Vero E6 infected with SARS-CoV-2
Test: inhibition of SARS-CoV-2 cytopathic effect; higher = more antiviral protection, active = above 15
Settings: 48 h

Measured: inhibition of SARS-CoV-2 cytopathic effect

C=CCNC(=O)c1cc([N+](=O)[O-])cc2c(=O)[nH]c(Nc3ccc(Cl)c(Cl)c3)nc12
inactive: 1 nM 0.56% | 8.33 nM 4.08% | 100 nM -1.8% | 833.33 nM 9.51% | 10000 nM 1.19%

Cc1cc(C)c(NC(=O)N(Cc2ccc3c(c2)Cc2ccccc2-3)C2CCCCCC2)c(C)c1
inactive: 1 nM 0.2% | 8.33 nM 0.24% | 100 nM 1.89% | 833.33 nM 3.17% | 10000 nM -1.02%

O=C1c2ccc(Nc3ccc(F)cc3F)cc2CCc2ccc(OC[C@H](O)CO)cc21 [skepinone-L]
inactive: 1 nM -0.76% | 8.33 nM -3.41% | 100 nM -5.13% | 833.33 nM -8.06% | 10000 nM -9.5%

C1N2CN3CN1CN(C2)C3 [methenamine]
inactive: 1 nM -3.74% | 8.33 nM 0.58% | 100 nM -1.64% | 833.33 nM -0.2% | 10000 nM -1.08%

NNCCc1ccccc1 [phenelzine]
inactive: 1 nM 1.22% | 8.33 nM -0.85% | 100 nM -0.27% | 833.33 nM -0.81% | 10000 nM 3%

O=C(O)c1nn(Cc2ccc(Cl)cc2Cl)c2ccccc12 [lonidamine]
inactive: 1 nM -0.69% | 8.33 nM 0.67% | 100 nM 0.81% | 833.33 nM 1.31% | 10000 nM -0.94%

CC(C)(S)C(N)C(=O)O (stereo in doubt) [penicillamine-(racemic)]
inactive: 1 nM -0.3% | 8.33 nM -1.45% | 100 nM -0.335% | 833.33 nM -1.03% | 10000 nM -0.18%

O=C(NCC(=O)N1CCCC1)Nc1ccc2cnccc2c1
inactive: 1 nM -2.26% | 8.33 nM 0.25% | 100 nM 0.13% | 833.33 nM 1% | 10000 nM -1.4%

CCc1cnn2c(NCc3ccc[n+]([O-])c3)cc(N3CCCC[C@H]3CCO)nc12 [dinaciclib]
inactive: 1 nM 1.49% | 8.33 nM -1.48% | 100 nM -3.71% | 833.33 nM -9.46% | 10000 nM -8.75%

O=C(O)CC[C@H]1CC[C@@](c2cc(F)ccc2F)(S(=O)(=O)c2ccc(Cl)cc2)CC1
inactive: 1 nM -2.65% | 8.33 nM -0.66% | 100 nM -4.1% | 833.33 nM -7.63% | 10000 nM -8.12%

C#C[C@]1(O)CC[C@H]2[C@@H]3CCC4=CC(=O)CCC4=C3C=C[C@@]21CC [gestrinone]
inactive: 1 nM 1.67% | 8.33 nM 0.8% | 100 nM 4.87% | 833.33 nM 3.58% | 10000 nM 5.58%

O=c1ccn([C@@H]2O[C@H](COP(=O)(O)OP(=O)(O)OP(=O)(O)O)[C@@H](O)[C@H]2O)c(=O)[nH]1
inactive: 1 nM -0.655% | 8.33 nM 1.84% | 100 nM 3.83% | 833.33 nM 2.04% | 10000 nM -0.735%

NC(=O)CC[C@H](N)C(=O)O [L-glutamine]
inactive: 1 nM 0.7% | 8.33 nM 2.45% | 100 nM 0.59% | 833.33 nM 0.71% | 10000 nM -2.64%

Cc1cccc(NC(=O)N[C@@H]2N=C(c3ccccc3)c3ccccc3N(C)C2=O)c1
inactive: 1 nM -0.47% | 8.33 nM 1.7% | 100 nM 0.28% | 833.33 nM 0.31% | 10000 nM 0.03%

CC(=O)c1c(C)c2cnc(Nc3ccc(N4CCNCC4)cn3)nc2n(C2CCCC2)c1=O [palbociclib]
inactive: 1 nM 2.16% | 8.33 nM 0.47% | 100 nM -4.3% | 833.33 nM -0.35% | 10000 nM 5.01%

O=S(=O)(N[C@H]1CC[C@@](c2cc(F)ccc2F)(S(=O)(=O)c2ccc(Cl)cc2)CC1)C(F)(F)F
inactive: 1 nM 2.61% | 8.33 nM 4.08% | 100 nM -0.09% | 833.33 nM -2.63% | 10000 nM -2.01%

Nc1nccc(Oc2ccc(NC(=O)c3c[nH]cc(-c4ccc(F)cc4)c3=O)cc2F)c1Cl [metatinib]
inactive: 1 nM 0.06% | 8.33 nM 0.76% | 100 nM 0.97% | 833.33 nM 4.29% | 10000 nM -2.56%

C[N+](C)(C)CCOC(N)=O [carbachol]
inactive: 1 nM 1.16% | 8.33 nM 1.84% | 100 nM -1.48% | 833.33 nM 2.68% | 10000 nM 4.16%

CC(C)Cc1ccc(C(C)C(=O)O)cc1 (stereo not given) [ibuprofen]
inactive: 1 nM 1.03% | 8.33 nM -0.113% | 100 nM -0.0767% | 833.33 nM 1.1% | 10000 nM -0.35%
